# Data from PubChem BioAssay AID504913 (The Scripps Research Institute Molecular Screening Center, 2011).
# Some of the results follow. Unmarked numbers belong to inactive results. No stated cut-off is given here; in the data, active means activation above about 18%; inactive means the rest.
# Experiment: activation of mu-delta opioid heterodimer signal – cell-based, luminescence, counter-screen for HTR5A agonist project (AID 504913)
# Details: U2OS counter-screen cells, complementation luminescence, 3 h; at 9.3 µM; stronger effect = higher value
structure (smiles),measurement,value
CCCCCCCCCCCCn1ccc(=N)cc1,activation,2.92%
